# Experimental data reported in the supplement of paper PMC4466140.
# Target: CaNbp2
# Test: SPOT peptide array binding signal intensity (averaged, normalized) (arbitrary units (background-subtracted, floor 0; scale differs between SH3 domains)); higher = stronger binding of the SH3 domain to the peptide
# Summary of the method: (§1)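 Spot intensities were captured after detection with anti-GST antibody, an HRP-linked anti-mouse secondary and luminol, and quantified with Genespotter. The probes were GST-fused SH3 domains from four yeast species, produced in E. coli BL21(DE3), purified on glutathione Sepharose and incubated at 10 μg/ml overnight at 4°C on cellulose-bound synthetic 15-mer peptides with cysteines replaced by serines. Binding signal is the normalized, background-subtracted spot intensity averaged over replicates, and its arbitrary units differ between domains.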
row,Binder,SPOT peptide array binding signal intensity
1,YVRRRPRVRLEPLLS,887

# Target: CaRvs167
# Test: as above
# Summary of the method: as §1
row,Binder,SPOT peptide array binding signal intensity
1,YVRRRPRVRLEPLLS,23.8

# Target: CaRvs167-3
# Test: as above
# Summary of the method: as §1
row,Binder,SPOT peptide array binding signal intensity
1,YVRRRPRVRLEPLLS,82.6

# Target: CaSho1
# Test: as above
# Summary of the method: as §1
row,Binder,SPOT peptide array binding signal intensity
1,YVRRRPRVRLEPLLS,898

# Target: CaSla1-D1-D2
# Test: as above
# Summary of the method: as §1
row,Binder,SPOT peptide array binding signal intensity
1,YVRRRPRVRLEPLLS,114

# Target: CaSla1-D3
# Test: as above
# Summary of the method: as §1
row,Binder,SPOT peptide array binding signal intensity
1,YVRRRPRVRLEPLLS,5.25

# Target: ScAbp1
# Test: as above
# Summary of the method: as §1
row,Binder,SPOT peptide array binding signal intensity
1,YVRRRPRVRLEPLLS,128

# Target: ScBbc1
# Test: as above
# Summary of the method: as §1
row,Binder,SPOT peptide array binding signal intensity
1,YVRRRPRVRLEPLLS,24.8

# Target: ScBem1-D1
# Test: as above
# Summary of the method: as §1
row,Binder,SPOT peptide array binding signal intensity
1,YVRRRPRVRLEPLLS,46.5

# Target: ScBzz1-D1
# Test: as above
# Summary of the method: as §1
row,Binder,SPOT peptide array binding signal intensity
1,YVRRRPRVRLEPLLS,58.5

# Target: ScBzz1-D2
# Test: as above
# Summary of the method: as §1
row,Binder,SPOT peptide array binding signal intensity
1,YVRRRPRVRLEPLLS,117

# Target: ScCyk3
# Test: as above
# Summary of the method: as §1
row,Binder,SPOT peptide array binding signal intensity
1,YVRRRPRVRLEPLLS,79.5

# Target: ScFus1
# Test: as above
# Summary of the method: as §1
row,Binder,SPOT peptide array binding signal intensity
1,YVRRRPRVRLEPLLS,706

# Target: ScHof1
# Test: as above
# Summary of the method: as §1
row,Binder,SPOT peptide array binding signal intensity
1,YVRRRPRVRLEPLLS,0.5

# Target: ScHse1
# Test: as above
# Summary of the method: as §1
row,Binder,SPOT peptide array binding signal intensity
1,YVRRRPRVRLEPLLS,2260

# Target: ScLsb1
# Test: as above
# Summary of the method: as §1
row,Binder,SPOT peptide array binding signal intensity
1,YVRRRPRVRLEPLLS,22.5

# Target: ScLsb2
# Test: as above
# Summary of the method: as §1
row,Binder,SPOT peptide array binding signal intensity
1,YVRRRPRVRLEPLLS,8

# Target: ScLsb3
# Test: as above
# Summary of the method: as §1
row,Binder,SPOT peptide array binding signal intensity
1,YVRRRPRVRLEPLLS,558

# Target: ScLsb4
# Test: as above
# Summary of the method: as §1
row,Binder,SPOT peptide array binding signal intensity
1,YVRRRPRVRLEPLLS,29.5

# Target: ScMyo3
# Test: as above
# Summary of the method: as §1
row,Binder,SPOT peptide array binding signal intensity
1,YVRRRPRVRLEPLLS,6.25

# Target: ScMyo5
# Test: as above
# Summary of the method: as §1
row,Binder,SPOT peptide array binding signal intensity
1,YVRRRPRVRLEPLLS,3

# Target: ScNbp2
# Test: as above
# Summary of the method: as §1
row,Binder,SPOT peptide array binding signal intensity
1,YVRRRPRVRLEPLLS,548

# Target: ScPex13
# Test: as above
# Summary of the method: as §1
row,Binder,SPOT peptide array binding signal intensity
1,YVRRRPRVRLEPLLS,18.2

# Target: ScRvs167
# Test: as above
# Summary of the method: as §1
row,Binder,SPOT peptide array binding signal intensity
1,YVRRRPRVRLEPLLS,30.8

# Target: ScSho1
# Test: as above
# Summary of the method: as §1
row,Binder,SPOT peptide array binding signal intensity
1,YVRRRPRVRLEPLLS,1070

# Target: ScSla1-D1-D2
# Test: as above
# Summary of the method: as §1
row,Binder,SPOT peptide array binding signal intensity
1,YVRRRPRVRLEPLLS,309

# Target: ScSla1-D3
# Test: as above
# Summary of the method: as §1
row,Binder,SPOT peptide array binding signal intensity
1,YVRRRPRVRLEPLLS,29.9

# Target: SpAbp1-D1
# Test: as above
# Summary of the method: as §1
row,Binder,SPOT peptide array binding signal intensity
1,YVRRRPRVRLEPLLS,252

# Target: SpBbc1
# Test: as above
# Summary of the method: as §1
row,Binder,SPOT peptide array binding signal intensity
1,YVRRRPRVRLEPLLS,23.2

# Target: SpBzz1-D1
# Test: as above
# Summary of the method: as §1
row,Binder,SPOT peptide array binding signal intensity
1,YVRRRPRVRLEPLLS,125

# Target: SpBzz1-D2
# Test: as above
# Summary of the method: as §1
row,Binder,SPOT peptide array binding signal intensity
1,YVRRRPRVRLEPLLS,4.62

# Target: SpCyk3
# Test: as above
# Summary of the method: as §1
row,Binder,SPOT peptide array binding signal intensity
1,YVRRRPRVRLEPLLS,2

# Target: SpHof1
# Test: as above
# Summary of the method: as §1
row,Binder,SPOT peptide array binding signal intensity
1,YVRRRPRVRLEPLLS,97.6

# Target: SpHof1-2
# Test: as above
# Summary of the method: as §1
row,Binder,SPOT peptide array binding signal intensity
1,YVRRRPRVRLEPLLS,29.5

# Target: SpHof1-3
# Test: as above
# Summary of the method: as §1
row,Binder,SPOT peptide array binding signal intensity
1,YVRRRPRVRLEPLLS,256

# Target: SpHse1
# Test: as above
# Summary of the method: as §1
row,Binder,SPOT peptide array binding signal intensity
1,YVRRRPRVRLEPLLS,834

# Target: SpLsb1
# Test: as above
# Summary of the method: as §1
row,Binder,SPOT peptide array binding signal intensity
1,YVRRRPRVRLEPLLS,7.88

# Target: SpLsb4
# Test: as above
# Summary of the method: as §1
row,Binder,SPOT peptide array binding signal intensity
1,YVRRRPRVRLEPLLS,254

# Target: SpMyo1
# Test: as above
# Summary of the method: as §1
row,Binder,SPOT peptide array binding signal intensity
1,YVRRRPRVRLEPLLS,5.25

# Target: SpNbp2
# Test: as above
# Summary of the method: as §1
row,Binder,SPOT peptide array binding signal intensity
1,YVRRRPRVRLEPLLS,673

# Target: SpPex13
# Test: as above
# Summary of the method: as §1
row,Binder,SPOT peptide array binding signal intensity
1,YVRRRPRVRLEPLLS,61.8

# Target: SpRvs167
# Test: as above
# Summary of the method: as §1
row,Binder,SPOT peptide array binding signal intensity
1,YVRRRPRVRLEPLLS,23

# Target: SpSla1-D1-D2
# Test: as above
# Summary of the method: as §1
row,Binder,SPOT peptide array binding signal intensity
1,YVRRRPRVRLEPLLS,9

# Target: SpSla1-D3
# Test: as above
# Summary of the method: as §1
row,Binder,SPOT peptide array binding signal intensity
1,YVRRRPRVRLEPLLS,87
